The list is not random: actives were taken first. Their share in the collection is about 19%.
HT1080 IDH1KD tx = kills HT-1080 cells with IDH1 knockdown | HT-1080 IDH1 knockdown viability, ATP luminescence, 48 h | Potency, µM (doses to about 46.1 µM), without a hit: at the top dose activity, negative = toxicity, most hits filed as cytotoxic | actives 2% (n = 360,000) | AID 686971;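 also: 0% = DMSO wells and -100% = cell-free medium wells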
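Knockdown cells (IDH1KD HT-1080) received compounds 2 h after plating at 750 cells/well and were kept 48 h at 37 °C in 5% FBS RPMI. A CellTiter-Glo luminescence read gave % activity for curve fitting.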
DT40 TDP1 CPT = DT40-hTDP1 cell growth loss with CPT; chicken DT40 Tdp1-/-;hTDP1 cells + 20 nM CPT, ATP luminescence, 48 h; AID 686979; actives 12% (n = 420,000); Potency, µM (top dose mostly 46.2 µM), for the others: top-dose activity change, negative = growth inhibition, hits mostly inhibitors; also: nearly all actives have a fitted effect of over 55% in size
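Chicken DT40 Tdp1-/- cells complemented with human TDP1, 400 cells/well, exposed to compounds plus 20 nM camptothecin for at least 48 h at 37 C; viability read as ATP content by CellTiter-Glo luminescence.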
HT1080-NT tox = kills 2HG-producing HT-1080-NT fibrosarcoma cells; HT-1080-NT fibrosarcoma viability, CellTiter-Glo ATP luminescence, 48 h; Potency, µM (top dose mostly 46.1 µM), inactives show at the top dose activity, negative = less viability, hits mostly cytotoxic; actives 1.6% (n = 360,000); AID 686970;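 also: NT is the 2HG producing partner of a matched IDH1 knockdown line; 0% = DMSO-treated cells and -100% = media-only wells without cells; nearly all actives have a fitted effect of over 55% in size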
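Compounds were tested in concentration-response format on HT-1080-NT cells for 48 hours at 37 degrees C. Cell viability came from CellTiter-Glo luminescence; curves were classified by r2, response magnitude and activity.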
DT40 TDP1 no CPT = qHTS for Inhibitors of human tyrosyl-DNA phosphodiesterase 1 (TDP1): qHTS in cells in absence of CPT. DT40 Tdp1-/- hTDP1 cells, no CPT, ATP luminescence, 48 h. Potency, µM (doses to about 46.2 µM), inactives show top-dose activity change, negative = growth inhibition, most hits filed as inhibitors. actives 15% (n = 420,000). AID 686978, 2013; also: nearly all actives have a fitted effect of over 55% in size
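Compound effects on proliferation are scored in DT40 Tdp1-/-;hTDP1 cells in the absence of CPT. ATP levels (CellTiter-Glo luminescence) are recorded after a ≥48 hr, 37 °C incubation.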
KB-V1 MDR tox = kills drug-selected multidrug resistant KB-V1 cells; KB-V1 MDR cells viability, CellTiter-Glo, 72 h; Potency, µM (doses to about 46.1 µM), actives largely listed as cytotoxic; actives 3.4% (n = 400,000); also: nearly all actives have a fitted effect of over 60% in size
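KB-V1, DMEM (no phenol red) + 10% FBS; cpd pin-transferred, titration series; 72 h, 37 degrees C; CellTiter-Glo, luminescence. Data normalized, curve-fit.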
KB-3-1 cytotox = kills parental KB-3-1 adenocarcinoma cells. KB-3-1 viability, CellTiter-Glo ATP luminescence, 72 h. Potency, µM (top dose mostly 46.1 µM), hits mostly cytotoxic. actives 1.4% (n = 400,000); also: nearly all actives have a fitted effect of over 60% in size
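Luminescent ATP read-out (CellTiter-Glo) measures survival of drug-naive KB-3-1 cells after 72 h compound exposure at 37 °C. Titration series was screened from lowest to highest concentration, with DMSO vehicle plates as background controls.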
The depositor's hits bear a star; i = inactive; ? = inconclusive; · = no result shown; [ ] = remark or other dose. Calls follow the shape of the dose curve; as a rule, active = well fitted curve in the direction sought with a large enough effect; inconclusive = small, poorly fitted or top-dose-only effect, or another doubt; inactive = no such curve, though single readings can be large; an effect the other way counts as inactive or inconclusive. Unless noted, % is scaled to controls: 0 for no effect and ±100 for the full control effect; potency is read from the fitted curve at half-maximal effect.

SMILES	HT1080 IDH1KD tx	DT40 TDP1 CPT	HT1080-NT tox	DT40 TDP1 no CPT	KB-V1 MDR tox	KB-3-1 cytotox
CCOc1ccc(S(=O)(=O)Nc2ccc(-c3ccc(N4CCCC4)nn3)cc2)cc1	·	2%	·	-13%	i	?
Cc1cccc(C(=O)Nc2ccccc2C(=O)OCc2c(C)noc2C)c1	-1%	-16%	9%	?	3.3µM*	i
CN1/C(=C\C(=O)COC(=O)CNC(=O)c2ccccc2F)C(C)(C)c2ccccc21	12%	13%	0%	-15%	i	i
CCCNc1c(NS(=O)(=O)c2cccc(C#N)c2)c(=O)oc2ccccc12	-15%	-12%	-4%	0%	i	i
CC(C)CCn1c(=O)c2ccccc2n2c(CN(C)Cc3ccccc3)nnc12	-7%	23µM*	-3%	16µM*	?	i
CC(=O)Nc1ccc(C=C(C#N)c2ccc(C)cc2)cc1	1%	8%	-1%	?	i	i
COc1cc(NC(=O)CCc2nc3cccnc3n2Cc2cccs2)cc(OC)c1OC	·	16µM*	·	16µM*	i	i
COc1cc(OC)c(N(C)C(=O)c2c(C)oc3ncnc(N4CCCCC4)c23)cc1Cl	·	?	·	16µM*	i	i
Cc1cc(O)c2c(c1O)C(=O)C(O)=C(O)C2=O	·	8%[9.04 µM]	·	-20%[9.04 µM]	·	·
CCCCC1=CC2=CC(=O)C(C)(OC(=O)CC)C(=O)C2=CN1Cc1ccc(OC)cc1 (configuration not stated)	-1%	26µM*	-1%	13µM*	i	i
COc1ccc(C(C)=O)cc1CN1C(=O)C(C)ON=C1c1ncccc1C (configuration not stated)	?	-11%	20%	10%	i	i
Nc1nc2ccccc2n1C(=O)CCc1ccccc1	-19%	?	?	18µM*	i	18µM*
Cc1cc(C(=O)N2CCC2(C)C(=O)Nc2ccc3[nH]ncc3c2)nn1C (configuration not stated)	20%	?	4%	-18%	i	i
CCC(C)(CCNC(=O)Cc1ccccc1)c1ccccc1OC (configuration not stated)	-2%	23µM*	0%	?	i	i
Cc1cc(NCc2ccccn2)n2ncc(-c3ccc(Cl)cc3)c2n1	?	0.58µM*	?	0.82µM*	?	i
CCOC(=O)c1ccccc1NC(=O)c1cn(CC(C)C)c(=O)c2cc(OC)c(OC)cc12	·	-2%	·	?	i	i
Cc1nn(CC(=O)NCCCN2CCC(N3CCCCC3)CC2)c(=O)c2cc(-c3ccccc3)nn12	-1%	7.3µM*	-5%	4.1µM*	?	?
CCC1CCCCN1CCCNC(=O)Cn1c2ccccc2c2nc(=O)cc(C)n21 (configuration not stated)	8%	5%	-10%	-22%	i	i
Clc1ccc(NC2(c3nnnn3C3CCCCC3)CCCCC2)cc1	-9%	18µM*	-14%	21µM*	i	i
O/N=C(/C[n+]1cccc(Br)c1)c1ccc2ccccc2c1	·	?	·	13µM*	i	i
COc1cccc(Cn2c(Oc3cc(C)cc(C)c3)nc3c2c(=O)n(C)c(=O)n3C)c1	·	?	·	?	i	i
CCc1cccc(CC)c1NC(=O)Cn1c(-c2ccccc2Cl)nc2ccccc21	7%	1%	0%	-5%	?	i
CCc1ccc(Sc2cc(C(=O)NCCCN3CCC(C)CC3)c3ccccc3n2)cc1	·	16µM*	·	16µM*	i	i
COc1ccc(C(=O)C2CCCN(Cc3cc(C)c(O)c(C)c3)C2)c(OC)c1 (configuration not stated)	-26%	?	?	21µM*	i	i
O=C(Nc1cc(N2CCCCC2)ncn1)c1ccc(F)cc1	7%	?	9%	?	i	i
SMILES	HT1080 IDH1KD tx	DT40 TDP1 CPT	HT1080-NT tox	DT40 TDP1 no CPT	KB-V1 MDR tox	KB-3-1 cytotox
CCCCNCc1cc(Br)c(OCc2cccs2)c(OC)c1	21µM*	?	?	?	?	?
COc1ccc(C2=Nc3ccccc3N(C(=O)c3ccc4c(c3)OCO4)C2C(=O)Nc2c(C)cccc2C)cc1 (configuration not stated)	5%	?	0%	?	i	i
Cc1ccc2c(CNCc3cccc(Cl)c3)c(C(=O)O)n(Cc3ccc(F)cc3Cl)c2c1	·	3.3µM*	·	3.3µM*	i	i
CSc1cccc(NC(=S)NC(=O)CCc2ccccc2)c1	-20%	?	-17%	-6%	?	?
Cc1cc(O)c(C(=O)/C=C/c2cccc([N+](=O)[O-])c2)c(=O)o1	16%	?	1%	?	i	i
CC1(C(=O)NCc2ccco2)CCN1C(=O)C1(c2ccccc2)CC1 (configuration not stated)	-18%	4.6µM*	-50%	5.2µM*	i	i
COc1ccc(NC(=O)c2cc(C3CCCCN3C(=O)c3ccc4c(c3)CCO4)on2)c(C)c1 (configuration not stated)	1%	-35%	-4%	?	?	i
O=C(CS(=O)c1ccc(C(F)(F)F)cc1[N+](=O)[O-])Oc1ccccc1 (configuration not stated)	16µM*	5.8µM*	16µM*	4.6µM*	?	?
CC(N=Cc1ccccc1O)c1ccccc1 (configuration not stated)	-6%	-22%	2%	-5%	i	i
CCNC(=O)c1c2c(nc3ccccc13)C(=O)N(C1CCCCC1)C2	·	-19%	·	-19%	i	i
CN1CC=C2C(C#N)=C(N)C(C#N)(C#N)C(c3cccc(Cl)c3Cl)C2C1 (configuration not stated)	-9%	23µM*	-2%	?	21µM*	i
CCc1c(C(=O)Nc2ccncc2)csc1C	-28%	?	-13%	21µM*	16µM*	i
Cc1cccc(C)c1NC(=O)CNCC(=O)Nc1c(C)cccc1C	2%	-7%	-11%	-10%	i	i
Cc1ccc(NC(=O)c2cc3ccccc3cc2O)cc1	-22%	16µM*	?	?	i	?
O=C(CN1CCOCC1)N/N=C/c1ccco1	16%	-4%	17%	-6%	i	i
COc1ccc(Br)cc1C1Sc2ccccc2NC2=C1C(=O)c1ccccc12 (configuration not stated)	·	?	·	13µM*	?	?
O=C(Oc1ccccc1F)c1nc(SCc2ccc(F)cc2)ncc1Cl	·	-11%	·	-11%	·	·

Screening results (PubChem)
